Measurements published in PubChem BioAssay (NCI).
About 79,000 compounds went through this panel and 15% of them were active in at least one assay; those are over-represented in the sample as a whole. The source made the active and inactive calls. Cut-off read from the data, not from the text of the source: active = growth inhibition above about 70%; inactive = the rest.

How the values were obtained:
[1] = NCI Yeast Anticancer Drug Screen. Data for the mec2-1 strain (AID 157); details: S. cerevisiae mec2-1 strain, stronger effect = higher value
In short: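 Yeast mec2-1 mutant treated with compound. Readout: growth inhibition vs vehicle controls.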

[2] = NCI Yeast Anticancer Drug Screen. Data for the rad14 strain (AID 159);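 note: 0% = growth of vehicle-treated control cultures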; details: S. cerevisiae rad14 strain growth inhibition, stronger effect = higher value
In short: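 Growth inhibition vs vehicle controls; genetically altered yeast strain (DNA damage repair defect) treated with test compounds.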

[3] = NCI Yeast Anticancer Drug Screen. Data for the sgs1 mgt1 strain (AID 161);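 note: 0% = growth of cultures given vehicle only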; details: S. cerevisiae sgs1 mgt1 strain, stronger effect = higher value
In short: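 Read-out: growth inhibition vs vehicle controls. Cells: mutant yeast strain deficient in DNA damage repair.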

[4] = NCI Yeast Anticancer Drug Screen. Data for the CLN2oe strain (AID 163);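 note: 0% = growth of vehicle-only control cultures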; details: S. cerevisiae CLN2oe strain, stronger effect = higher value
In short: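 Read-out: yeast growth inhibition, expressed relative to vehicle-only controls. The strain bears an engineered cell-cycle alteration.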

[5] = NCI Yeast Anticancer Drug Screen. Data for the cln2 rad14 strain (AID 165);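 note: 0% = growth equal to vehicle treated cultures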; details: S. cerevisiae cln2 rad14 strain, stronger effect = higher value
In short: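 cln2 rad14 yeast strain; compound exposure; growth inhibition read vs vehicle controls.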

[6] = NCI Yeast Anticancer Drug Screen. Data for the bub3 strain (AID 167); details: S. cerevisiae bub3 mutant strain, stronger effect = higher value
In short: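 Readout: yeast growth inhibition, expressed relative to vehicle-only wells. The test organism is a mutant strain from a panel with lesions in DNA repair or checkpoint genes.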

[7] = NCI Yeast Anticancer Drug Screen. Data for the wt2 strain (AID 169);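 note: 0% = growth of vehicle-treated yeast cultures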; details: S. cerevisiae wt2 strain growth inhibition, stronger effect = higher value
In short: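 Read-out: growth inhibition versus vehicle-treated control cultures after compound exposure of the yeast strain.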

[8] = NCI Yeast Anticancer Drug Screen. Data for the sgs1 strain (AID 173);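 note: 0% = growth of vehicle-only control cultures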; details: S. cerevisiae sgs1 mutant, stronger effect = higher value
In short: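 Read-out: yeast growth inhibition relative to vehicle controls, following compound exposure of a strain with a defined DNA repair/cell cycle alteration.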

[9] = NCI Yeast Anticancer Drug Screen. Data for the mlh1 rad18 strain (AID 175); details: S. cerevisiae mlh1 rad18 strain growth inhibition, stronger effect = higher value
In short: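 Yeast w/ defined DNA-repair lesions; compound exposure; growth vs vehicle controls → % inhibition.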

[10] = NCI Yeast Anticancer Drug Screen. Data for the rad18 strain (AID 177); details: S. cerevisiae rad18 mutant growth inhibition, stronger effect = higher value
In short: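 Readout: growth inhibition vs vehicle controls. Cells: genetically altered yeast strain, DNA repair defect.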

[11] = NCI Yeast Anticancer Drug Screen. Data for the rad52 strain (AID 147);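 note: 0% = growth of vehicle-treated control cultures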; details: S. cerevisiae rad52 mutant growth inhibition, stronger effect = higher value
In short: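 Read-out: growth inhibition versus vehicle-treated controls. Cells were a DNA repair-deficient yeast strain treated with compounds.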

[12] = NCI Yeast Anticancer Drug Screen. Data for the wt1 strain (AID 149);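 note: 0% = growth of vehicle-treated wt1 cultures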; details: S. cerevisiae wt1 strain (SPY 50644) growth inhibition, stronger effect = higher value
In short: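 Growth inhibition read against vehicle controls after compound exposure of the wt1 yeast strain.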

[13] = NCI Yeast Anticancer Drug Screen. Data for the rad50EPP+ strain (AID 151);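 note: 0% = growth of vehicle-treated control cultures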; details: S. cerevisiae rad50 mutant strain, stronger effect = higher value
In short: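 Growth inhibition read against vehicle controls in rad50EPP+ yeast, a strain altered in DNA damage repair, after compound exposure.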

[14] = NCI Yeast Anticancer Drug Screen. Data for the mgt1 strain (AID 153); details: S. cerevisiae mgt1 mutant growth inhibition, stronger effect = higher value
In short: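 mgt1 yeast grown with test compound; read-out is growth inhibition versus vehicle-treated cultures.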

[15] = NCI Yeast Anticancer Drug Screen. Data for the rad50 strain (AID 155);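 note: 0% = growth of vehicle-only cultures of the same strain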; details: S. cerevisiae rad50 strain growth inhibition, stronger effect = higher value
In short: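 Readout: growth inhibition relative to vehicle-treated cultures. Compound exposure was carried out in a genetically defined yeast strain deficient in DNA damage repair.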

[16] = NCI Yeast Anticancer Drug Screen. Data for the mlh1 strain (AID 171);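 note: 0% = growth of vehicle-treated control cultures of the same strain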; details: S. cerevisiae mlh1 strain growth inhibition, stronger effect = higher value
In short: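 Read-out: growth inhibition versus vehicle controls. Strain: engineered yeast with a defined DNA repair or cell cycle defect, compound-treated.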

[17] = at 5.0 µM (retest, dose inferred, filed as 0.5)
[18] = at 50.0 µM (retest, dose inferred, filed as 5.0)

Measured: growth inhibition

[O-][n+]1c2cccc(O)c2[n+]([O-])c2cccc(O)c21
active: [1]; [18] 80% | [3]; [18] 81% | [5]; [18] 94% | [5]; at 50.0 µM 82.8% | [6]; [18] 72% | [9]; [18] 94% | [10]; at 3.7 µM 75% | [10]; at 11.0 µM 92% | [10]; at 33.0 µM 94% | [10]; at 100.0 µM 94%
inactive: [1]; [17] 15% | [1]; at 11.0 µM 18% | [1]; at 33.0 µM 26% | [1]; at 50.0 µM 35.8% | [1]; at 100.0 µM 46% | [2]; at 1.2 µM 2% | [2]; at 3.7 µM 23% | [2]; at 11.0 µM 12% | [2]; at 33.0 µM 20% | [2]; at 100.0 µM 38% | [3]; [17] 6% | [3]; at 50.0 µM 35% | [4]; at 1.2 µM 0% | [4]; at 3.7 µM 0% | [4]; at 11.0 µM 3% | [4]; at 33.0 µM 11% | [4]; at 100.0 µM 11% | [5]; [17] 65% | [6]; at 1.2 µM 4% | [6]; at 3.7 µM 3% | [6]; [17] 0% | [6]; at 11.0 µM 0% | [6]; at 33.0 µM 3% | [6]; at 50.0 µM 42.8% | [6]; at 100.0 µM 1% | [7]; at 1.2 µM 2% | [7]; at 3.7 µM 5% | [7]; at 11.0 µM 11% | [7]; at 33.0 µM 12% | [7]; at 100.0 µM 24% | [8]; at 1.2 µM 6% | [8]; at 3.7 µM 14% | [8]; at 11.0 µM 31% | [8]; at 33.0 µM 46% | [8]; at 100.0 µM 66% | [9]; [17] -7% | [9]; at 50.0 µM 57.2% | [10]; at 1.2 µM 31%

CCOP(=S)(S)OCC.[Pd]
active: [11]; at 11.0 µM 75% | [11]; at 33.0 µM 82% | [11]; at 100.0 µM 80% | [12]; at 11.0 µM 93% | [12]; at 33.0 µM 89% | [12]; at 100.0 µM 83% | [14]; at 33.0 µM 82% | [14]; at 100.0 µM 82% | [15]; at 11.0 µM 95% | [15]; at 33.0 µM 91% | [15]; at 50.0 µM 79.4% | [15]; at 100.0 µM 92% | [1]; [17] 80% | [1]; at 11.0 µM 95% | [1]; at 33.0 µM 87% | [1]; at 100.0 µM 85% | [2]; at 33.0 µM 75% | [2]; at 100.0 µM 75% | [3]; at 50.0 µM 76.1% | [5]; at 50.0 µM 76.5% | [6]; [17] 84% | [6]; at 11.0 µM 94% | [6]; at 33.0 µM 90% | [6]; [18] 86% | [6]; at 50.0 µM 80.9% | [6]; at 100.0 µM 83% | [7]; at 11.0 µM 95% | [7]; at 33.0 µM 91% | [7]; at 100.0 µM 85% | [16]; at 11.0 µM 94% | [16]; at 33.0 µM 88% | [16]; at 100.0 µM 84% | [8]; at 3.7 µM 77% | [8]; at 11.0 µM 95% | [8]; at 33.0 µM 93% | [8]; at 100.0 µM 88% | [9]; [17] 83% | [9]; at 50.0 µM 79.5% | [10]; at 3.7 µM 86% | [10]; at 11.0 µM 98% | [10]; at 33.0 µM 96% | [10]; at 100.0 µM 93%
inactive: [11]; at 1.2 µM 5% | [11]; at 3.7 µM 45% | [12]; at 1.2 µM 2% | [12]; at 3.7 µM 55% | [13]; at 1.2 µM 0% | [13]; at 3.7 µM 11% | [13]; at 11.0 µM 24% | [13]; at 33.0 µM 20% | [13]; at 100.0 µM 8% | [14]; at 1.2 µM -2% | [14]; at 3.7 µM 17% | [14]; at 11.0 µM 68% | [15]; at 1.2 µM 12% | [15]; at 3.7 µM 57% | [15]; [17] 67% | [15]; [18] 32% | [1]; at 1.2 µM 10% | [1]; at 3.7 µM 67% | [1]; [18] 51% | [1]; at 50.0 µM 67.9% | [2]; at 1.2 µM 0% | [2]; at 3.7 µM 17% | [2]; at 11.0 µM 60% | [3]; [17] 57% | [3]; [18] 36% | [5]; [17] 23% | [5]; [18] 9% | [6]; at 1.2 µM 6% | [6]; at 3.7 µM 63% | [7]; at 1.2 µM -2% | [7]; at 3.7 µM 59% | [16]; at 1.2 µM 4% | [16]; at 3.7 µM 56% | [8]; at 1.2 µM 13% | [9]; [18] 56% | [10]; at 1.2 µM 15%

O=[N+]([O-])c1oc2ccc3ccccc3c2c1CCO
inactive: [12]; at 1.2 µM 2% | [12]; at 3.7 µM 14% | [13]; at 1.2 µM 63% | [14]; at 1.2 µM 7% | [14]; at 3.7 µM 27% | [4]; at 1.2 µM 29% | [4]; at 3.7 µM 66% | [6]; at 1.2 µM -17% | [6]; at 3.7 µM -3% | [6]; [17] 14% | [7]; at 1.2 µM 5% | [7]; at 3.7 µM 19% | [16]; at 1.2 µM 10% | [16]; at 3.7 µM 44%
active: [11]; at 1.2 µM 89% | [11]; at 3.7 µM 94% | [11]; at 11.0 µM 97% | [11]; at 33.0 µM 98% | [11]; at 100.0 µM 98% | [12]; at 11.0 µM 75% | [12]; at 33.0 µM 97% | [12]; at 100.0 µM 98% | [13]; at 3.7 µM 84% | [13]; at 11.0 µM 95% | [13]; at 33.0 µM 97% | [13]; at 100.0 µM 98% | [14]; at 11.0 µM 85% | [14]; at 33.0 µM 98% | [14]; at 100.0 µM 99% | [15]; at 1.2 µM 83% | [15]; at 3.7 µM 90% | [15]; [17] 89% | [15]; at 11.0 µM 96% | [15]; at 33.0 µM 98% | [15]; [18] 99% | [15]; at 50.0 µM 99% | [15]; at 100.0 µM 98% | [1]; at 1.2 µM 79% | [1]; at 3.7 µM 92% | [1]; [17] 97% | [1]; at 11.0 µM 98% | [1]; at 33.0 µM 99% | [1]; [18] 99% | [1]; at 50.0 µM 98.2% | [1]; at 100.0 µM 99% | [2]; at 1.2 µM 94% | [2]; at 3.7 µM 97% | [2]; at 11.0 µM 98% | [2]; at 33.0 µM 99% | [2]; at 100.0 µM 99% | [3]; [17] 92% | [3]; [18] 98% | [3]; at 50.0 µM 99.3% | [4]; at 11.0 µM 87% | [4]; at 33.0 µM 97% | [4]; at 100.0 µM 99% | [5]; [17] 98% | [5]; [18] 99% | [5]; at 50.0 µM 98.5% | [6]; at 11.0 µM 78% | [6]; at 33.0 µM 98% | [6]; [18] 99% | [6]; at 50.0 µM 97.8% | [6]; at 100.0 µM 99% | [7]; at 11.0 µM 80% | [7]; at 33.0 µM 97% | [7]; at 100.0 µM 99% | [16]; at 11.0 µM 88% | [16]; at 33.0 µM 98% | [16]; at 100.0 µM 99% | [8]; at 1.2 µM 82% | [8]; at 3.7 µM 88% | [8]; at 11.0 µM 95% | [8]; at 33.0 µM 98% | [8]; at 100.0 µM 99% | [9]; [17] 95% | [9]; [18] 99% | [9]; at 50.0 µM 96.7% | [10]; at 1.2 µM 97% | [10]; at 3.7 µM 96% | [10]; at 11.0 µM 97% | [10]; at 33.0 µM 98% | [10]; at 100.0 µM 99%
